14-3-3 PPI = alters human 14-3-3 gamma binding to Raf peptide. P61981. FP, 14-3-3gamma / TMR-pS259-Raf peptide binding. inhibition, % at 40 µM. 160,000 tested, 0.19% active; in the data active means inhibition above about 30%
Target sequence (P61981 whole entry, looked up): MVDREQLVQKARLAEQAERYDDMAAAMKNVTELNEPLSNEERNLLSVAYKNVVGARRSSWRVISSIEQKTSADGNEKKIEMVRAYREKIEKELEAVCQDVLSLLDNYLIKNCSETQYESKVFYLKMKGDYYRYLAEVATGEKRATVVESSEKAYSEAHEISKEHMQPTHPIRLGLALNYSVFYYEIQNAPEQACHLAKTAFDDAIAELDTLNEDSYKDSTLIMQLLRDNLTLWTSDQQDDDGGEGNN
A number is an active result; . = inactive; ! = a repeat was not active. Only a selection was taken, and hits are over-represented in it overall.

SMILES	14-3-3 PPI
N#Cc1c(N=Cc2ccc(Cl)c([N+](=O)[O-])c2)sc2c1CCCC2	.
COc1cccc(-c2ccc3c(N)c(C(=O)c4ccc(Cl)cc4)sc3n2)c1	.
Cc1sc2nc(SCC(=O)N3CCN(CCO)CC3)n(-c3ccccc3)c(=O)c2c1C	.
CCCOc1ccc(C2/C(=C(/O)c3ccccc3)C(=O)C(=O)N2CCCN(C)C)cc1OC (configuration not stated)	35
N#CCn1cnc2sc3c(c2c1=O)CCCC3	.
COc1ccc(C(=O)N2c3ccccc3N=C(c3ccccc3)CC2c2ccccc2)cc1 (configuration not stated)	.
CCSc1nnc2c(n1)OC(c1ccc(OC(C)=O)cc1)N(C(C)=O)c1ccccc1-2 (configuration not stated)	.
O=C1c2ccncc2C(=O)N1c1ccc(Br)cc1	.
Cc1c(C(=O)Nc2cccc(C(F)(F)F)c2)cccc1[N+](=O)[O-]	.
O=C(O)c1cccnc1SC1CC(=O)N(c2ccc3c(c2)OCO3)C1=O (configuration not stated)	.
O=C(CN1CCN(CC(=O)Nc2ccccc2Cl)CC1)Nc1cccc(F)c1	.
O=C(CN1CCN(Cc2ccccc2Cl)C1=O)NCc1cccnc1	.
COC(=O)C1=C(C)N(C)C(=O)NC1c1ccc(N(C)C)cc1 (configuration not stated)	.
CCC1CCCCN1CCNS(=O)(=O)c1ccc2c(c1)CCN2C(=O)C1CCC1 (configuration not stated)	52
CCOc1cc(C2C3=C(CCCC3=O)N(CC)C3=C2C(=O)CCC3)cc(Br)c1O	41
Cn1nnc2cc(C(=O)Nc3cccnc3)ccc21	.
CCOC(=O)C1=C(C)NC2=C(C(=O)C(C(=O)OCC)C(c3ccccc3OC)C2)C1c1ccc2c(c1)OCO2 (configuration not stated)	.
O=C(CSc1nnc(-c2ccc3c(c2)OCCO3)o1)Nc1nccs1	.
O=C(c1ccc2c(c1)C(=O)N(c1ccccn1)C2=O)c1ccc2c(c1)C(=O)N(c1ccccn1)C2=O	.
Cc1nc(N=Nc2ccc(C(=O)O)cc2)c(COP(=O)(O)O)c(C=O)c1O	69
C=CCc1cccc(/C=N/c2ncn[nH]2)c1O	.
C=CCN=c1cc(-c2ccccc2)oc2ccc(C)cc12	.
CN1CCc2c(sc(/N=C/c3ccco3)c2C(N)=O)C1	48
O=C(C1CC1)N1CCc2cc(S(=O)(=O)NCC3CCCO3)ccc21 (configuration not stated)	.
O=C(CSN1CN(c2ccccc2)C(COc2ccccc2)=N1)NC1CCCCC1	.
SMILES	14-3-3 PPI
Cc1cc2c(N)cccc2nn1	44
CCCCOc1ccc(NC2=C(N3CCOCC3)C(=O)c3ccccc3C2=O)cc1	.
CCN1CCN(C(=O)CN2C(=O)COc3ccccc32)CC1	.
N#Cc1c(-c2cccc(Br)c2)cc(C2CC2)nc1N	.
CC1=CN2C(=NC(=O)CC2(C)C(=O)NCc2ccccc2)C=C1 (configuration not stated)	.
O=C(NCc1cccs1)c1cc(S(=O)(=O)N2CCOCC2)ccc1F	.
NC1=CC(=O)c2cccc3cccc1c23	80!
Cc1ccc2cc3cc(C(=O)N4CC(C)CC(C)C4)oc3nc2c1 (configuration not stated)	.
O=C1C(=O)N(CCCn2ccnc2)C(c2ccncc2)/C1=C(\O)c1ccc(F)cc1 (configuration not stated)	.
CCCSc1nc2c([nH]c3ccccc32)c(=O)n1-c1ccc(OC)cc1	.
CCC(C)OC(=O)C1=C(C)NC2=C(C(=O)CC(c3ccccc3)C2)C1c1cccc2ccccc12 (configuration not stated)	.
COCCN1C(=O)c2ccccc2C(C(=O)Nc2ccc(OC)cc2OC)C1c1c[nH]c2ccccc12 (configuration not stated)	.
Cc1cccc(N=Cc2c(O)c(C(=O)Nc3ccccc3C)cc3ccccc23)c1	.
CC1CCCCN1C(=O)Cn1c(=O)n(CCC(=O)NCc2ccc3c(c2)OCO3)c(=O)c2sccc21 (configuration not stated)	.
O=C(NCc1cccs1)c1cc2nc(-c3cccs3)cc(C(F)(F)Cl)n2n1	.
O=c1oc(-c2cccc3ccccc23)nc2sc3c(c12)CCCC3	.
COC(=O)C1=C(C)NC(C)=C(C(=O)OC)C1c1ccc(-c2ccc(Cl)cc2)o1	.
Cc1c(C(=O)NCc2ccccn2)oc2ccc(S(=O)(=O)N3CC(C)CC(C)C3)cc12 (configuration not stated)	.
O=C(c1cccc(Cl)c1)N1CCN(c2ccc([N+](=O)[O-])c(NC3CC3)c2)CC1	.
Fc1ccccc1C1C=C(c2cccnc2)Nc2nc3ccccc3n21 (configuration not stated)	47
CC(=O)N1CCc2cc(S(=O)(=O)NCCCN3CCN(C)CC3)ccc21	.
COc1ccc(C2C3=C(CCCC3=O)Nc3nc(SC)[nH]c(=O)c32)cc1OC (configuration not stated)	.
O=C(NCCN1CCOCC1)C1C2C=CC3(CN(Cc4cccs4)C(=O)C13)O2 (configuration not stated)	.
COC(=O)C1=C(C(=O)OC)C(c2cccc([N+](=O)[O-])c2)c2sc(=O)[nH]c2S1 (configuration not stated)	34
CCN(CC)c1ccc2cc(-c3nnc(Nc4cc([N+](=O)[O-])ccc4F)s3)c(=O)oc2c1	.
SMILES	14-3-3 PPI
Cc1ccc(-n2c(SCC(=O)NCCc3ccccc3)nc3c(c2=O)SCC3)cc1	.
CCOC(=O)c1cccnc1SCC(=O)Nc1cccc(SC)c1	.
Fc1cccc(C2C=C(c3ccc(Cl)cc3)Nc3nnnn32)c1 (configuration not stated)	.
COc1cc(OC)c(C=Nc2cc([N+](=O)[O-])ccc2C)cc1Br	.
O=C(Nc1cccnc1)c1cccnc1	.
Cn1c(=O)c(=O)n(C)c2cc(S(=O)(=O)NC3CCCCCC3)ccc21	.
CCOC(=O)C1=C(C)NC(C)=C(C(=O)OCC)C1c1ccc(-c2ccccc2)o1	40
Cc1nn(C(C)(C)C)c(OC(=O)C(C)C)c1Sc1ccc(Cl)cc1	.
COc1cc(C=Nc2ccc(O)cc2)ccc1OC(=O)CC1SC(=O)NC1=O (configuration not stated)	103
Cc1ccc(C2C3CN(C(C)C)CC=C3C(C#N)=C(N)C2(C#N)C#N)cc1 (configuration not stated)	36
CCS(=O)(=O)N1N=C(c2ccc(NS(C)(=O)=O)cc2)CC1c1ccc(F)cc1 (configuration not stated)	92
Cc1ccc2cc3cc(C(=O)N4CCC(C)CC4)oc3nc2c1	.
CCOC(=O)c1cnc2c(C(F)(F)F)cccc2c1Nc1ccc(N2CCCCC2)cc1	.
Cc1ccc(-c2ccccc2)n1-c1ccc(O)c(C(=O)O)c1	.
CCOc1cc(C2C3=C(CCCC3=O)N(CC)C3=C2C(=O)CCC3)ccc1O	.
O=C1C(Cl)=C(NC2CCCCC2)C(=O)N1c1cccc(C(F)(F)F)c1	.
COC(=O)c1ccc2c(c1)NC(=O)CS2	.
Cc1c(N)cccc1-c1nc2ccccc2s1	.
Cc1ccc2cc3cc(C(=O)N4CCN(c5ccc(F)cc5)CC4)oc3nc2c1	67
CC(C)Nc1cc2c(NC(C)C)onc2c2c1C(=O)c1ccccc1C2=O	87
COc1ccccc1N(CC(=O)Nc1ccccc1C)S(=O)(=O)c1ccc(C)cc1	.
CC(C)OCCCNC(=O)c1cc(Nc2cccc(C(F)(F)F)c2)nc2ccccc12	.
CCOc1ccc(C2C(C(=O)OC)=CN(C)C=C2C(=O)OC)cc1	.

Screening data (PubChem)
